# From PubChem BioAssay (NCI)
# The panel holds about 79,000 compounds, 15% with a hit somewhere; the sample as a whole holds those more often. Values without a mark were called inactive. Calls of active or inactive are those of the source. Cut-off read from the data, not from the text of the source: active = growth inhibition above about 70%; inactive = the rest.
# Assays:
# [1] = NCI Yeast Anticancer Drug Screen. Data for the rad52 strain (AID 147);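 note: 0% = growth of vehicle-treated control cultures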; details: S. cerevisiae rad52 mutant growth inhibition, stronger effect = higher value
# Outline: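 Here a repair-compromised yeast strain receives each compound; its growth is then quantified and normalised to vehicle-only controls.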
# [2] = NCI Yeast Anticancer Drug Screen. Data for the wt1 strain (AID 149);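 note: 0% = growth of vehicle-treated wt1 cultures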; details: S. cerevisiae wt1 strain (SPY 50644) growth inhibition, stronger effect = higher value
# Outline: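 Compounds are added to wt1 yeast cultures. Growth is then measured. Inhibition is expressed relative to vehicle-treated controls.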
# [3] = NCI Yeast Anticancer Drug Screen. Data for the rad50EPP+ strain (AID 151);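 note: 0% = growth of vehicle-treated control cultures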; details: S. cerevisiae rad50 mutant strain, stronger effect = higher value
# Outline: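 Read-out is yeast growth inhibition relative to vehicle; cells used were the rad50EPP+ strain.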
# [4] = NCI Yeast Anticancer Drug Screen. Data for the mgt1 strain (AID 153); details: S. cerevisiae mgt1 mutant growth inhibition, stronger effect = higher value
# Outline: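 Measured: inhibition of mgt1 yeast growth by compound, normalized to vehicle-treated cultures.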
# [5] = NCI Yeast Anticancer Drug Screen. Data for the rad50 strain (AID 155);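 note: 0% = growth of vehicle-only cultures of the same strain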; details: S. cerevisiae rad50 strain growth inhibition, stronger effect = higher value
# Outline: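 Inhibition values express reduced yeast growth in compound-treated cultures relative to vehicle-treated controls.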
# [6] = NCI Yeast Anticancer Drug Screen. Data for the mec2-1 strain (AID 157); details: S. cerevisiae mec2-1 strain, stronger effect = higher value
# Outline: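 Using mec2-1 yeast: add compound, measure growth, express inhibition versus vehicle-treated cultures.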
# [7] = NCI Yeast Anticancer Drug Screen. Data for the rad14 strain (AID 159);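 note: 0% = growth of vehicle-treated control cultures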; details: S. cerevisiae rad14 strain growth inhibition, stronger effect = higher value
# Outline: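 A mutant yeast strain defective in DNA damage repair is treated with compound; inhibition of its growth is scored against untreated, vehicle-exposed cultures.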
# [8] = NCI Yeast Anticancer Drug Screen. Data for the sgs1 mgt1 strain (AID 161);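 note: 0% = growth of cultures given vehicle only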; details: S. cerevisiae sgs1 mgt1 strain, stronger effect = higher value
# Outline: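 Yeast cells carrying a defined DNA-repair defect were exposed to test compounds. Growth inhibition was measured relative to vehicle-treated controls.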
# [9] = NCI Yeast Anticancer Drug Screen. Data for the CLN2oe strain (AID 163);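 note: 0% = growth of vehicle-only control cultures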; details: S. cerevisiae CLN2oe strain, stronger effect = higher value
# Outline: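 Whole-cell yeast growth assay. A strain engineered for altered cell-cycle control received compound, and inhibition relative to vehicle-treated cultures was recorded.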
# [10] = NCI Yeast Anticancer Drug Screen. Data for the cln2 rad14 strain (AID 165);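 note: 0% = growth equal to vehicle treated cultures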; details: S. cerevisiae cln2 rad14 strain, stronger effect = higher value
# Outline: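 Yeast strain cln2 rad14, bearing defects in cell cycle control and DNA repair, serves as the test system; values reflect growth inhibition compared with vehicle.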
# [11] = NCI Yeast Anticancer Drug Screen. Data for the bub3 strain (AID 167); details: S. cerevisiae bub3 mutant strain, stronger effect = higher value
# Outline: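 Steps: expose the mutant yeast strain to compound; grow alongside vehicle-treated cultures; measure growth; express inhibition against the vehicle cultures.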
# [12] = NCI Yeast Anticancer Drug Screen. Data for the wt2 strain (AID 169);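 note: 0% = growth of vehicle-treated yeast cultures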; details: S. cerevisiae wt2 strain growth inhibition, stronger effect = higher value
# Outline: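 Treated yeast vs. vehicle-treated yeast: growth inhibition determined.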
# [13] = NCI Yeast Anticancer Drug Screen. Data for the mlh1 strain (AID 171);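 note: 0% = growth of vehicle-treated control cultures of the same strain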; details: S. cerevisiae mlh1 strain growth inhibition, stronger effect = higher value
# Outline: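 A yeast strain with a defined genetic lesion serves as the test organism. Cultures receive compound or vehicle, and growth is measured.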
# [14] = NCI Yeast Anticancer Drug Screen. Data for the sgs1 strain (AID 173);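 note: 0% = growth of vehicle-only control cultures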; details: S. cerevisiae sgs1 mutant, stronger effect = higher value
# Outline: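 A genetically defined yeast mutant is incubated with the test compound, and its growth is compared to that of the same strain given vehicle.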
# [15] = NCI Yeast Anticancer Drug Screen. Data for the mlh1 rad18 strain (AID 175); details: S. cerevisiae mlh1 rad18 strain growth inhibition, stronger effect = higher value
# Outline: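 Steps: expose repair-defective yeast to compound; measure growth; express inhibition against vehicle-treated controls.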
# [16] = NCI Yeast Anticancer Drug Screen. Data for the rad18 strain (AID 177); details: S. cerevisiae rad18 mutant growth inhibition, stronger effect = higher value
# Outline: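 Measured value is growth inhibition of a yeast strain bearing a DNA repair alteration, referenced to vehicle-treated cells.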
# [17] = at 5.0 µM (retest, dose inferred, filed as 0.5)
# [18] = at 50.0 µM (retest, dose inferred, filed as 5.0)
smiles,measurement,setting,value
Cc1c(N)nc([C@H](CC(N)=O)NC[C@H](N)C(N)=O)nc1C(=O)N[C@H](C(=O)N[C@H](C)[C@@H](O)[C@H](C)C(=O)N[C@H](C(=O)NCCc1nc(-c2nc(C(=O)NCCC[S+](C)C)cs2)cs1)[C@@H](C)O)C(OC1OC(CO)C(O)C(O)C1OC1OC(CO)C(O)C(OC(N)=O)C1O)c1cnc[nH]1 (stereo partly drawn),growth inhibition,[1]; at 1.2 µM,7%
same,growth inhibition,[1]; at 3.7 µM,19%
same,growth inhibition,[1]; at 11.0 µM,54%
same,growth inhibition,[1]; at 33.0 µM,91% (active)
same,growth inhibition,[1]; at 100.0 µM,96% (active)
same,growth inhibition,[2]; at 1.2 µM,0%
same,growth inhibition,[2]; at 3.7 µM,1%
same,growth inhibition,[2]; at 11.0 µM,11%
same,growth inhibition,[2]; at 33.0 µM,27%
same,growth inhibition,[2]; at 100.0 µM,74% (active)
same,growth inhibition,[3]; at 1.2 µM,0%
same,growth inhibition,[3]; at 3.7 µM,7%
same,growth inhibition,[3]; at 11.0 µM,31%
same,growth inhibition,[3]; at 33.0 µM,68%
same,growth inhibition,[3]; at 100.0 µM,94% (active)
same,growth inhibition,[4]; at 1.2 µM,-3%
same,growth inhibition,[4]; at 3.7 µM,2%
same,growth inhibition,[4]; at 11.0 µM,11%
same,growth inhibition,[4]; at 33.0 µM,35%
same,growth inhibition,[4]; at 100.0 µM,91% (active)
same,growth inhibition,[5]; at 1.2 µM,8%
same,growth inhibition,[5]; at 3.7 µM,27%
same,growth inhibition,[5]; [17],98% (active)
same,growth inhibition,[5]; at 11.0 µM,63%
same,growth inhibition,[5]; at 33.0 µM,94% (active)
same,growth inhibition,[5]; [18],99% (active)
same,growth inhibition,[5]; at 50.0 µM,93.2% (active)
same,growth inhibition,[5]; at 100.0 µM,95% (active)
same,growth inhibition,[6]; at 1.2 µM,1%
same,growth inhibition,[6]; at 3.7 µM,12%
same,growth inhibition,[6]; [17],99% (active)
same,growth inhibition,[6]; at 11.0 µM,29%
same,growth inhibition,[6]; at 33.0 µM,52%
same,growth inhibition,[6]; [18],99% (active)
same,growth inhibition,[6]; at 50.0 µM,93.5% (active)
same,growth inhibition,[6]; at 100.0 µM,94% (active)
same,growth inhibition,[7]; at 1.2 µM,4%
same,growth inhibition,[7]; at 3.7 µM,11%
same,growth inhibition,[7]; at 11.0 µM,29%
same,growth inhibition,[7]; at 33.0 µM,78% (active)
same,growth inhibition,[7]; at 100.0 µM,95% (active)
same,growth inhibition,[8]; [17],98% (active)
same,growth inhibition,[8]; [18],99% (active)
same,growth inhibition,[8]; at 50.0 µM,93.3% (active)
same,growth inhibition,[9]; at 1.2 µM,2%
same,growth inhibition,[9]; at 3.7 µM,-7%
same,growth inhibition,[9]; at 11.0 µM,14%
same,growth inhibition,[9]; at 33.0 µM,43%
same,growth inhibition,[9]; at 100.0 µM,94% (active)
same,growth inhibition,[10]; [17],96% (active)
same,growth inhibition,[10]; [18],98% (active)
same,growth inhibition,[10]; at 50.0 µM,89.8% (active)
same,growth inhibition,[11]; at 1.2 µM,-2%
same,growth inhibition,[11]; at 3.7 µM,2%
same,growth inhibition,[11]; [17],98% (active)
same,growth inhibition,[11]; at 11.0 µM,14%
same,growth inhibition,[11]; at 33.0 µM,53%
same,growth inhibition,[11]; [18],99% (active)
same,growth inhibition,[11]; at 50.0 µM,93.7% (active)
same,growth inhibition,[11]; at 100.0 µM,91% (active)
same,growth inhibition,[12]; at 1.2 µM,0%
same,growth inhibition,[12]; at 3.7 µM,2%
same,growth inhibition,[12]; at 11.0 µM,21%
same,growth inhibition,[12]; at 33.0 µM,54%
same,growth inhibition,[12]; at 100.0 µM,93% (active)
same,growth inhibition,[13]; at 1.2 µM,0%
same,growth inhibition,[13]; at 3.7 µM,4%
same,growth inhibition,[13]; at 11.0 µM,18%
same,growth inhibition,[13]; at 33.0 µM,61%
same,growth inhibition,[13]; at 100.0 µM,95% (active)
same,growth inhibition,[14]; at 1.2 µM,2%
same,growth inhibition,[14]; at 3.7 µM,8%
same,growth inhibition,[14]; at 11.0 µM,31%
same,growth inhibition,[14]; at 33.0 µM,77% (active)
same,growth inhibition,[14]; at 100.0 µM,96% (active)
same,growth inhibition,[15]; [17],99% (active)
same,growth inhibition,[15]; [18],99% (active)
same,growth inhibition,[15]; at 50.0 µM,92.8% (active)
same,growth inhibition,[16]; at 1.2 µM,6%
same,growth inhibition,[16]; at 3.7 µM,27%
same,growth inhibition,[16]; at 11.0 µM,67%
same,growth inhibition,[16]; at 33.0 µM,94% (active)
same,growth inhibition,[16]; at 100.0 µM,97% (active)
